Source: PubChem (several laboratories)
Shown are actives, neighbours in structure and some others; about 2.4% of the full set was active somewhere.
SENP8 block-1 – SENP8 protease inhibition. Q96LD8. inhibition, % at 10 µM. 330,000 compounds, 1.2% hits. purified SENP8, Z-RLRGG-aminoluciferin cleavage, luminescence; in the data active = inhibition above about 50%
Target sequence (Q96LD8 whole entry, looked up): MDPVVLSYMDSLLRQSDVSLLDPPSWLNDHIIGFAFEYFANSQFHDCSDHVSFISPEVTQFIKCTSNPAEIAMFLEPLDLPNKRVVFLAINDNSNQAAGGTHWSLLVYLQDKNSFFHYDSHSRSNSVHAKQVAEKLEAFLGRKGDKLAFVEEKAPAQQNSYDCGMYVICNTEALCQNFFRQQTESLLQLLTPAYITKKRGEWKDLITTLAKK
SENP8 block-2 – blocks human SENP8 cleavage of Nedd8 substrate; Q96LD8; recombinant SENP8, Nedd8 substrate fluorescence; inhibition, % at 20 µM; 360,000 compounds, 0.64% hits; AID 602440; in the data active = inhibition mostly above about 40%, no sharp cut-off; inactive = mostly below about 27%
SENP6 inh – SENP6 protease inhibition; Q9GZR1; Recombinant SENP6 catalytic domain, aminoluciferin luminescence; inhibition, % at 10 µM; 330,000 compounds, 1.8% hits;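 active = inhibition above about 50% at the single tested dose, limit read from the data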;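 note: plate controls were DMSO wells with enzyme for no effect and DMSO wells lacking enzyme for full effect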
SENP7 block – inhibitors of human SENP7 protease. recombinant SENP7, Z-RLRGG-aminoluciferin luminescence, 40 min. inhibition, % at 5 µM. 330,000 compounds, 1.5% hits;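 active = inhibition above about 50% at the single test dose, limit read from the data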;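 note: plate controls were DMSO with enzyme for no effect and no enzyme buffer wells for full effect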
Platelet DG rel – platelet dense granule release activity; AID 1663; 300,000 compounds, 0.22% hits; inhibition, %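 (compounds screened at 7.5 µM in platelet-rich plasma)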; human platelet-rich plasma, SFLLRN dense granule ATP release, luminescence;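 active = mean replicate score, as percent of positive control, at or above 50; inconclusive = mean below 50 but at least one replicate at or above 50; inactive = mean and every replicate below 50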
SENP8 confirm – confirmation of human SENP8 protease inhibitors | 6,200 compounds, 40% hits | shares compounds with SENP7 block | Recombinant SENP8, Z-RLRGG-aminoluciferin luminescence, 60 min | inhibition, % at 12.5 µM;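 active = mean inhibition across replicates above about 50%, limit read from the data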
SENP6 conf – human SENP6 inhibition, confirmed; inhibition, % at 12.5 µM; AID 488915; shares compounds with SENP7 block; recombinant SENP6, Z-RLRGG-aminoluciferin luminescence; 6,200 compounds, 58% hits
SENP7 conf – human SENP7 inhibition, confirmed. shares compounds with SENP7 block. recombinant SENP7, Z-RLRGG-aminoluciferin luminescence, 40 min. inhibition, % at 12.5 µM. 6,200 compounds, 69% hits. AID 488917
Casp3 select – inhibits human caspase-3 in SENP selectivity test. inhibition, % at 12.5 µM. purified caspase-3, Z-DEVD-aminoluciferin luminescence, 60 min. 6,200 compounds, 60% hits. shares compounds with SENP7 block;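 active = mean inhibition above about 50%, limit read from the data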;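 note: plate controls were enzyme with DMSO for no effect and wells without caspase-3 for full effect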
Target sequence (P42574 28-227 limits assumed): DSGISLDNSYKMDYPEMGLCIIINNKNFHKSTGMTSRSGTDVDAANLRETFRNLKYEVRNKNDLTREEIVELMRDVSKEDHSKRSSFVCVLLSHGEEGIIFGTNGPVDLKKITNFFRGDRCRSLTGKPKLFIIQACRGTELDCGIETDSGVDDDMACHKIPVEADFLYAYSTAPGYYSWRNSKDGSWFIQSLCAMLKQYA
Luc interf – interferes with luciferase luminescence in SENP counter-screen; shares compounds with SENP7 block; Pre-incubated SENP8/Z-RLRGG-aminoluciferin, luciferase luminescence interference; inhibition, % at 12.5 µM; 6,200 compounds, 39% hits; AID 488919;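 active = mean inhibition above about 50% when retested at one dose, limit read from the data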;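 note: plate controls were DMSO wells with completed reaction for no effect and substrate without enzyme for full effect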
Numbers without * were called inactive.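 Rule for the calls, unless noted: active = mean inhibition above about 50% in the one-dose retest (limit read from the data); inactive = the rest.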

What do the screens show for `Cc1ccc(/C=C/C(=O)c2ccc(C)cc2)cc1`?
SENP8 block-1: -2; SENP8 block-2: 12; SENP6 inh: 52*; SENP7 block: -12; Platelet DG rel: -1; SENP8 confirm: 2; SENP6 conf: -9; SENP7 conf: -23; Casp3 select: -7; Luc interf: 4

How did CC1CCN(CCCNC(=O)c2coc3nc4ccccc4nc23)CC1 do in these assays?
SENP8 block-1: 64*; SENP8 block-2: -422; SENP6 inh: 86*; SENP7 block: 41; Platelet DG rel: 10; SENP8 confirm: 76*; SENP6 conf: 70*; SENP7 conf: 86*; Casp3 select: 88*; Luc interf: 74*

How did COc1ccccc1N=Cc1c(C)[nH]n(-c2ccc(C)cc2C)c1=O do in these assays?
SENP8 block-1: -2; SENP8 block-2: 28; SENP6 inh: 11; SENP7 block: 3; Platelet DG rel: -3

What do the screens show for `Clc1ccc(-c2nnc(SCc3ccon3)o2)c(Cl)c1`?
SENP8 block-1: 61*; SENP8 block-2: 8; SENP6 inh: 70*; SENP7 block: 57*; Platelet DG rel: 10; SENP8 confirm: 11; SENP6 conf: 62*; SENP7 conf: 87*; Casp3 select: 64*; Luc interf: 61*

Results for COC(=O)C1CCc2c(ccc3c2CCCC3)C1=O (configuration not stated) ?
SENP8 block-2: -11

What do the screens show for `COc1ccc(-c2cc3nc4n(c(=O)c3s2)CCC4)cc1`?
SENP8 block-1: 91*; SENP8 block-2: -337; SENP6 inh: 95*; SENP7 block: 96*; Platelet DG rel: 23; SENP8 confirm: 12; SENP6 conf: 62*; SENP7 conf: 81*; Casp3 select: 76*; Luc interf: 12

Results for CCN(CC)C(=O)[C@H]1CC(CC(=O)NC/C=C(\C)CCC=C(C)C)C(=O)N2CCc3c([nH]c4ccccc34)[C@]12C (some centres not stated) ?
SENP8 block-1: -1; SENP8 block-2: 19; SENP6 inh: 22; SENP7 block: 10

What do the screens show for `COc1ccc(-c2nnc(-c3ccccc3)o2)cc1OC`?
SENP8 block-1: 35; SENP8 block-2: -304; SENP6 inh: 58*; SENP7 block: 64*; Platelet DG rel: -2; SENP8 confirm: 50; SENP6 conf: 50; SENP7 conf: 84*; Casp3 select: 76*; Luc interf: 68*

Results for CC(=O)Nc1cccc(NC(=S)Nc2cccc3ccccc23)c1 ?
SENP8 block-1: 24; SENP8 block-2: -467; SENP6 inh: 45; SENP7 block: 22; Platelet DG rel: 0

What do the screens show for `COc1n[nH]c(C(=O)NCc2ccccc2)c1[N+](=O)[O-]`?
SENP8 block-1: 7; SENP8 block-2: 6; SENP6 inh: -13; SENP7 block: 6; Platelet DG rel: -7

Results for CCN(CC)c1ccc(C(=O)OCC(=O)Nc2sccc2C#N)cc1 ?
SENP8 block-1: 21; SENP8 block-2: -10; SENP6 inh: 69*; SENP7 block: 6; Platelet DG rel: 5; SENP8 confirm: 38; SENP6 conf: 42; SENP7 conf: 70*; Casp3 select: 21; Luc interf: 37

Results for CCN(C(=O)CCS(=O)(=O)c1cccc2nonc12)c1ccc(C)c(C)c1 ?
SENP8 block-1: 14; SENP8 block-2: 4; SENP6 inh: 30; SENP7 block: 2; Platelet DG rel: 8
